CYP2C9 inh: blockers of cytochrome P450 2C9 activity – biochemical, luminescence, ADME assay, primary screen. P11712. CYP2C9 Supersomes, luciferin-H conversion. inhibition, % at 5 µM. actives 20% (n = 96,000). AID 777, 2007;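 active = blocking of liver enzyme CYP2C9 beyond about 50% at 5 µM, limit read from the data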
Target sequence (P11712 whole entry, looked up): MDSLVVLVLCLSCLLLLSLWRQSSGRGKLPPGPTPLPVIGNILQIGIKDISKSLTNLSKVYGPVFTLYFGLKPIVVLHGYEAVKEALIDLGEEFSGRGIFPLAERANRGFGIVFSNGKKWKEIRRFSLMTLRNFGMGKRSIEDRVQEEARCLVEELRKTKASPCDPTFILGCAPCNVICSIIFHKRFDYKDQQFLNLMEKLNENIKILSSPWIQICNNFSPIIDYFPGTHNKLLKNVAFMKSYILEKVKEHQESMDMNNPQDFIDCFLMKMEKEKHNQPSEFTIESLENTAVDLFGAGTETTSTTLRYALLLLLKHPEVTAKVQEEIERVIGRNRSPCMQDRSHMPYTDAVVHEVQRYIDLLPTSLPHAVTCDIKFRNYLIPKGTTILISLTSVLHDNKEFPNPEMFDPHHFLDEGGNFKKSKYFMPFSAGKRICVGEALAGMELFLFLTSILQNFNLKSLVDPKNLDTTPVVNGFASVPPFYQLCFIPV
Cav3 T inh: Cav3.2 calcium influx blockers – cell-based, Fluo-4 calcium fluorescence, FDSS, MLSMR library, primary screen | AID 449739, 2010 | B-score at 10 µM | Cav3.2-expressing cells; active compounds read low | actives 4% (n = 100,000);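 active = single-dose well whose peak fluorescence ratio is a statistical outlier from its plate by either plate-standardised score or position-corrected B-score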
CYP2C9 activ: human CYP2C9 activators, primary screen, biochemical, luminescence | Cytochrome P450 2C9 (Homo sapiens), P11712 | AID 1024, 2008 | recombinant CYP2C9, luciferin-H conversion; active compounds read high; factor 1 = untreated enzyme, 0 = blocked | activation factor at 5 µM | actives 1.4% (n = 96,000);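 active = activation factor of 2 or more for CYP2C9 at a 5 µM dose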;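 note: 0 = sulfaphenazole-blocked wells and 1 = vehicle-only wells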
CYP2C19 act: human CYP2C19 activators, primary screen, biochemical, luminescence | recombinant CYP2C19, luciferin-H EGE luminescence; active compounds read high; 0 = fully inhibited enzyme, 1 = untreated enzyme | activation factor at 5 µM | 96,000 tested, under 10 active;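 active = activation factor of at least 2 at 5 µM in the primary screen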;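 note: 0 = wells with 2.5 mM tranylcypromine and 1 = vehicle-only wells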
CYP2C19 inh: blockers of cytochrome P450 2C19 activity – biochemical, luminescence, ADME assay, primary screen | P33261 | CYP2C19 Supersomes, luciferin-H EGE luminescence, 30 min | inhibition, % at 5 µM | actives 21% (n = 96,000) | AID 778, 2007;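 active = CYP2C19 inhibition above a set limit at 5 µM in the primary screen, cut at about 50% in these data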;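 note: plate controls were negative control wells for no effect and 2.5 mM tranylcypromine positive control for full effect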
An asterisk follows results filed as active; nt = not tested or not shown. Rows were chosen to be rich in hits. Some 27% of all compounds tested hit in one or more screens of this group.

SMILES | CYP2C9 inh | Cav3 T inh | CYP2C9 activ | CYP2C19 act | CYP2C19 inh
O=S(=O)(NCCc1ccccc1F)c1cccc(S(=O)(=O)N2CCOCC2)c1 | 62* | 0.27 | 0.4 | 0.1 | 88*
CCCCS(=O)Cc1ccccc1 (stereo not drawn) | -42 | 0.47 | 1.4 | 1.1 | -9
CCOc1ccc(-n2c(SCC(=O)Nc3ccc4c(c3)OCO4)nc3ccccc3c2=O)cc1 | 62* | -1 | 0.4 | 0.6 | 41
COc1ccc(S(=O)(=O)CCC(=O)N(C)c2ccc(OC)cc2OC)cc1 | nt | 0.14 | nt | nt | nt
O=C(NCCCO)c1nnc(Cc2c(F)cccc2Cl)o1 | 5 | 0.054 | 0.9 | 1.2 | -18
CCOc1ccc(NC2=NCC(=O)N2CCc2ccccc2)cc1 | 44 | -0.19 | 0.6 | 0.3 | 67*
Cc1ccccc1S(=O)(=O)Cc1ccc(C(=O)N2CCN(c3ccc(F)cc3)CC2)o1 | 44 | 0.29 | 0.6 | 0.5 | 47
CC1CCCC(NC(=O)CN(C)S(=O)(=O)c2cccc3cccnc23)C1C (stereo not drawn) | -114 | -1.6 | 2.1* | 0.4 | 59*
Cc1ccc2cc(CCNC(=O)c3ccc(Br)o3)c(=O)[nH]c2c1 | 37 | nt | 0.6 | 0.5 | 54*
COc1ccc(CCNC(=O)C(C)Sc2ccccc2)cc1OC (stereo not drawn) | 64* | -0.17 | 0.4 | 0.4 | 56*
Cn1c(=O)oc2cc(S(=O)(=O)NCCc3ccccc3)ccc21 | -36 | -0.36 | 1.4 | 0.2 | 80*
O=C(Nc1ccc(N2CCN(C(=O)c3ccco3)CC2)cc1)c1cccs1 | 22 | 0.37 | 0.8 | 0.9 | 7
COC(=O)C(NS(C)(=O)=O)(c1c(C)[nH]c2ccccc12)C(F)(F)F (stereo not drawn) | 12 | nt | 0.9 | 0.4 | 64*
COc1ccc(S(=O)(=O)N2CCC(O)(c3ccc4c(c3)OCO4)CC2)cc1 | -17 | -0.64 | 1.2 | 1 | 3
Cc1nn(-c2ccccc2)c(Cl)c1C(=O)NCC(C)C | 63* | 0.11 | 0.4 | 0.3 | 69*
COC(=O)c1ccc(CSc2nnc(C)s2)cc1 | 20 | -0.38 | 0.8 | 0.5 | 49
O=S(=O)(NCC1CCCO1)c1cc(Cl)ccc1Br (stereo not drawn) | -59 | -0.095 | 1.6 | 0.7 | 30
C=CCNC(=S)Nc1sc2c(c1C(=O)OCC)CC(C(C)C)OC2 (stereo not drawn) | 9 | 0.12 | 0.9 | 0.8 | 15
COc1ccc(CCNC(=O)c2cc(-c3ccccc3OC)on2)cc1OC | -90 | -0.023 | 1.9 | 0.9 | 12
Cc1c(C)n(C(=O)CSc2ncn[nH]2)c2ccccc12 | -24 | -1.5 | 1.2 | 0.4 | 59*
Cc1ccc(S(=O)(=O)CCC(=O)Nc2nccs2)cc1 | 0 | -0.39 | 1 | 0.8 | 22
Cc1[nH]n(-c2ccccc2)c(=O)c1/C=N/NC(=O)c1cccc([N+](=O)[O-])c1 | 13 | -2.4 | 0.9 | 1.1 | -10
COc1ccc(C(C[N+](=O)[O-])c2c(-c3ccccc3)cc3ccccn23)cc1 (stereo not drawn) | 74* | nt | 0.3 | 0.2 | 75*
CCOc1ccccc1C(=O)N(CN1CCCC1=O)c1cccc(Cl)c1 | 13 | 0.8 | 0.9 | 0.9 | 5
CCC(=O)c1ccccc1OCCN1C(=O)NC(C)(C)C1=O | 67* | 0.88 | 0.3 | 0.3 | 75*
SMILES | CYP2C9 inh | Cav3 T inh | CYP2C9 activ | CYP2C19 act | CYP2C19 inh
Cc1cccc(N(C(=O)c2ccc(CN3CCOCC3)o2)C(C(=O)NC(C)(C)C)c2ccc(F)cc2)c1 (stereo not drawn) | nt | -2.8 | nt | nt | nt
Cc1nc(SCC(=O)Nc2c(C)n(C)n(-c3ccccc3)c2=O)[nH]c(=O)c1C | nt | -0.45 | nt | nt | nt
CCCCCCNS(=O)(=O)c1ccc(Cl)s1 | 86* | -6.4* | 0.1 | 0 | 98*
Cc1ccc(C2NC(=O)Cc3ccccc32)cc1 (stereo not drawn) | 2 | -0.97 | 1 | 0.3 | 65*
O=c1cc2c(nn1Cc1cccc(Cl)c1)-c1ccccc1CC2 | 100* | -1.8 | 0 | 0.2 | 84*
N#Cc1nc(-c2ccccc2)oc1NCc1ccco1 | 74* | -2.7 | 0.3 | 0.9 | 13
COc1ccc(OC)c(S(=O)(=O)n2nnc3ccccc32)c1 | -77 | -1.7 | 1.8 | 0.4 | 59*
COC(=O)c1oc2ccc(Cl)cc2c1-n1cccc1 | 72* | -1 | 0.3 | 0.4 | 58*
CCOc1ccc(C2NC(=O)NC(C)=C2C(=O)OC)cc1C (stereo not drawn) | 29 | 0.24 | 0.7 | 0.6 | 43
O=C1c2ccccc2C(=O)N1Cc1nc2ccccc2o1 | -16 | 0.061 | 1.2 | 0.4 | 64*
O=C(CCCSc1nc2ccccc2[nH]1)N1CCN(c2ccccc2)CC1 | -36 | -1 | 1.4 | 0.8 | 25
O=C(NC(Cc1ccc2c(c1)OCO2)C(=O)NC(Cc1ccccc1)C(=O)O)c1ccccc1 (stereo not drawn) | 19 | nt | 0.8 | 1.1 | -5
COc1ccc(N(CC(=O)Nc2cc(C(=O)O)ccc2C)S(=O)(=O)c2c(C)noc2C)cc1 | -4 | 1 | 1 | 0.9 | 14
Cn1c2ccccc2c2cc(C(=O)N3CCOCC3)sc21 | -148 | 0.6 | 2.5* | 0.8 | 24
CS(=O)(=O)N(CC(=O)N1CCN(c2ccccc2F)CC1)c1ccc2c(c1)OCCO2 | 28 | 0.011 | 0.7 | 0.7 | 35
CCCCNC(=O)NS(=O)(=O)c1ccc(NS(=O)(=O)c2ccccc2)cc1 | 55* | 0.025 | 0.4 | 1 | -2
CC(C)C(=O)Nc1nnc(SCC(=O)NCc2cccs2)s1 | -2 | nt | 1 | 1 | 3
COc1ccc(OCCN2CCN(C3CC(=O)N(CCC(C)C)C3=O)CC2)cc1 (stereo not drawn) | 3 | 0.1 | 1 | 0.7 | 25
CC1=C(C(=O)OCC(C)C)C(c2cccc(F)c2)N2C(=O)C(C)SC2=N1 (stereo not drawn) | 75* | -6.1* | 0.3 | 0.3 | 75*
CC(C)OP(=O)(OC(C)C)C1(O)C(=O)Nc2ccccc21 (stereo not drawn) | -13 | -0.0055 | 1.1 | 1 | -4
CCOc1ccc(NC(=O)CN2CCN(CC(=O)Nc3cccc(F)c3)CC2)cc1 | 19 | 0.72 | 0.8 | 0.7 | 27
Cc1ccc(C(=O)COC(=O)CNC(=O)COc2ccccc2C)cc1C | -144 | -1.2 | 2.4* | 0.9 | 12
Fc1ccccc1N1CCN(C(c2ccccn2)c2nnnn2C2CCCCC2)CC1 (stereo not drawn) | 77* | -2 | 0.2 | 0.2 | 80*
O=C(NCCN1C(=O)C2C3C=CC(C3)C2C1=O)N1CCCCC1 (stereo not drawn) | 0 | -1 | 1 | 1 | 4
CSCCC(NC(=O)c1ccc(C)o1)C(=O)O (stereo not drawn) | 0 | -1 | 1 | 1 | 0
O=C(CSc1nnc(-c2ccco2)o1)NC1CCCCC1 | 10 | -0.048 | 0.9 | 0.4 | 55*
CCCc1nc(SCC(=O)N2c3ccccc3CC2C)c2c(C)c(C)sc2n1 (stereo not drawn) | 94* | -2.9 | 0.1 | 0.4 | 64*
CC(C)Cn1cnc2c(c(-c3ccccc3)c(-c3ccccc3)n2Cc2ccco2)c1=N | 32 | -8.3* | 0.7 | 0.8 | 20
Cc1csc(NC(=O)CCS(=O)(=O)c2ccc(Br)cc2)n1 | 85* | 1.2 | 0.1 | 0.6 | 42
O=c1c(Cl)c(N2CCCCC2)cnn1-c1nc2ccccc2[nH]1 | 24 | 1.2 | 0.8 | 0.4 | 62*

Source: PubChem (several laboratories)
